Most compounds without a hit are left out; they make up all but 18% or so of the library.
IL-1B inflam inh – blocks inflammasome-driven IL-1 beta release | THP-1 LPS/ATP IL-1B secretion, AlphaLISA, 16 h; active compounds read low | activity change, % at 57.5 µM | 4.7% of 360,000 active | AID 743279; in the data active means activity change below about -50%; inconclusive means mostly about -30% to -49%
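Secreted IL-1B measured by AlphaLISA bead assay after 16 h compound exposure of THP-1 cells; compounds (final up to 57.5 uM) added 1 h before LPS (250 ng/mL) and ATP (1.25 mM) stimulation; lower signal means less secretion.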
Six1-Eya2 blk – blocks human Six1 binding to Eya2; Q15475+O00167; AlphaScreen GST-Six1/His-Eya2 binding, biochemical; active compounds read low; activity change, % (no concentration beside the values); 0.56% of 360,000 active; in the data active means activity change below about -65%; inconclusive means mostly about -30% to -63%
Target sequence (O00167 whole entry, looked up): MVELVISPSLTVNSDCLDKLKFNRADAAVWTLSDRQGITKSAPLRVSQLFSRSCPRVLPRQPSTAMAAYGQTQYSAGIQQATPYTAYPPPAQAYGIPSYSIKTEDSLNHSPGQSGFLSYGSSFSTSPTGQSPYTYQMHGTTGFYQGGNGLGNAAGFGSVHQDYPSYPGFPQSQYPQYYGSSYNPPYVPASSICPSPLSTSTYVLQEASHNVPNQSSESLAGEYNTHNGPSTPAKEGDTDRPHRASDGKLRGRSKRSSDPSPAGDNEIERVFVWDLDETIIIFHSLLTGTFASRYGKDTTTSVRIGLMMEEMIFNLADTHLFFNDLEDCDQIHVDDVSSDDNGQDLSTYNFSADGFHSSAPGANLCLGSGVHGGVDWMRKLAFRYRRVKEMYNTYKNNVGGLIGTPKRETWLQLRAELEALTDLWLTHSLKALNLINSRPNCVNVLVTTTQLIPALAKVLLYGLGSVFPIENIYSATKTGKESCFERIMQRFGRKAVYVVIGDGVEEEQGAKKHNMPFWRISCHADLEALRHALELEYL
Target sequence (Q15475 whole entry, looked up): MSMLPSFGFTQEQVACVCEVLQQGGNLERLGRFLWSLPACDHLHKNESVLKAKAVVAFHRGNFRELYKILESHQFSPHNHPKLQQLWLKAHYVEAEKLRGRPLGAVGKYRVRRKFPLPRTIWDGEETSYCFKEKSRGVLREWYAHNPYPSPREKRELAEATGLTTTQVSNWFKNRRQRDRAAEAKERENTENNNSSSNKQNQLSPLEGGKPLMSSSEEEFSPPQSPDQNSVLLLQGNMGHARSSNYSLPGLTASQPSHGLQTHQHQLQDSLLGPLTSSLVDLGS
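AlphaScreen with GST-Six1 and His-Eya2 (5X mix: 250 nM and 500 nM), glutathione donor and nickel acceptor beads; buffer 50 mM Tris pH 8.0, 300 mM NaCl, 1 mM TCEP; 1 h at 37 C in the dark.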
CtBP-E1A blk – inhibitors of CtBP/E1A interaction; AlphaScreen GST-E1A/His-CtBP binding, 1536-well; active compounds read low; activity change, % (no concentration beside the values); 0.49% of 340,000 active; in the data active means activity change below about -65%; inconclusive means mostly about -30% to -63%
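AlphaScreen with 125 nM GST-E1A and 125 nM His-CtBP (5X stocks) in Tris pH 8.0, 300 mM NaCl, BSA, Tween 20, TCEP. Compounds preincubated 2 h at 37 deg C, then glutathione donor/nickel acceptor beads added for 1 h at 37 deg C in dark.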
TDP1 block – TDP1 (human) enzyme inhibition; Q9NUW8; 0.28% of 350,000 active; recombinant TDP1, AlphaScreen DNA substrate cleavage; Potency, µM (series often up to 130 µM), hits mostly inhibitors; AID 485290; further: nearly all actives have a fitted effect of over 40% in size
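Enzyme-compound mixtures sat 15 min at room temperature, followed by a 5 min reaction with 15 nM final substrate and 10 min with AlphaScreen beads. Recombinant human Tdp1 was used at 1 nM final.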
DT40 TDP1 CPT – growth inhibition of DT40 Tdp1-/-;hTDP1 cells with camptothecin (screen for TDP1 inhibitors); chicken DT40 Tdp1-/-;hTDP1 cells + 20 nM CPT, ATP luminescence, 48 h; Potency, µM (titrated, usually from 46.2 µM), actives largely listed as inhibitors; 12% of 420,000 active; further: nearly all actives have a fitted effect of over 55% in size
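Cell growth measured by CellTiter-Glo luminescence after a minimum 48 h, 37 C compound exposure with 20 nM CPT in Tdp1-knockout DT40 cells stably expressing hTDP1, seeded 400/well; qHTS titration format.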
TDP1 cell noCPT – qHTS for Inhibitors of human tyrosyl-DNA phosphodiesterase 1 (TDP1): qHTS in cells in absence of CPT | Potency, µM (doses to about 46.2 µM), actives largely listed as inhibitors | 15% of 420,000 active | AID 686978, 2013 | DT40 Tdp1-/- hTDP1 cells, no CPT, ATP luminescence, 48 h; further: nearly all actives have a fitted effect of over 55% in size
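DT40 Tdp1-/-;hTDP1 cells, no CPT (DMSO vehicle only), 400 cells/well; compounds pin-transferred; ≥48 hr, 37 °C; CellTiter-Glo 30 min RT dark, luminescence read.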
A number is an active result; - = inactive; ? = inconclusive; . = no result shown; [ ] = remark or other dose. Unless noted, the call rests on the fitted dose curve; in most records, active means well fitted curve in the direction sought with a large enough effect; inconclusive means small, poorly fitted or top-dose-only effect, or another doubt; inactive means no such curve, though single readings can be large; an effect the other way counts as inactive or inconclusive.

SMILES	IL-1B inflam inh	Six1-Eya2 blk	CtBP-E1A blk	TDP1 block	DT40 TDP1 CPT	TDP1 cell noCPT
Cc1cccnc1NC(=O)c1ccc(S(=O)(=O)N2CCCC2)cc1	?	-	-	.	-	-
C[C@H]1CN([C@@H](C)CO)C(=O)CCCn2nncc2CO[C@@H]1CN(C)S(=O)(=O)c1ccc2ccccc2c1	-	-	-	.	-	-
CCOC(=O)c1cc(-c2ccccc2)sc1NC(=O)C(C)Sc1nnc(C)s1 (stereo not drawn)	-77	-	-	-	-	-
COCC1CCN(C(=O)c2cc(COc3ccc(OC)cc3Cl)on2)C1 (stereo not drawn)	-	-	-	.	-	?
Cc1nn2c(N)c(-c3ccccc3)cnc2c1-c1ccc(Cl)cc1	-68.8	-	-	.	16.4µM	?
NS(=O)(=O)c1ccc(CCNC(=O)C(=O)NCC2OCCN2S(=O)(=O)c2ccc(F)cc2)cc1 (stereo not drawn)	-	-	-	-	-	-
CCCCCCCn1c(NC(=O)CC)nc2ccccc21	.	-	-	.	?	20.6µM
Cc1cccc(C)c1NC(=O)CCS(=O)(=O)c1cccc2nonc12	-	-	-	-[0.0935 µM]	-	-
COc1ccc(C2Nc3cccc4cccc(c34)N2)cc1	-	-	-	-	21µM	?
CCO[C@@H]1OC(C(N)=O)=C[C@H](c2ccc(C(F)(F)F)cc2)[C@H]1CCCO	-	-	-	-	-	-
O=[N+]([O-])c1ccc(N/N=C2\CC3CC=CC23)c([N+](=O)[O-])c1 (stereo not drawn)	-	-69	-	-	13µM	16µM
CCN(CC)S(=O)(=O)c1cccc(-c2nnc(-c3ccc(C)cc3)o2)c1	-	-	-	-	?	-
COc1ccc(NC(=O)c2ccc3c(=O)n4nc(Nc5cccc(Cl)c5C)sc4nc3c2)cc1	.	.	.	-	2.9µM	3.3µM
COc1cc(CNC(C)c2ccccc2)cc(Br)c1OCc1ccc(F)cc1 (stereo not drawn)	-94.2	-	-	.	?	?
Cc1cc(Oc2ccc(Cl)cc2Cl)nc(C#N)n1	.	.	.	.	11µM	18µM
CC(C(=O)Nc1cccc(Br)c1)c1ccc([N+](=O)[O-])cc1 (stereo not drawn)	-	-	-	-	-	-
CC(=O)N1CCN(c2ccc(N)cc2)CC1	.	.	.	-	.	.
Cc1ccc(S(=O)(=O)NCC(=O)N(c2ccccc2)C(C(=O)NCc2ccccc2)c2ccco2)cc1 (stereo not drawn)	?	-	-	-	?	18µM
Oc1c(C(Nc2ccccn2)c2ccccn2)ccc2cccnc12 (stereo not drawn)	-	-95	-95	-	0.82µM	0.82µM
O=[N+]([O-])c1cc(Cl)ccc1NCCNc1ncc(C(F)(F)F)cc1Cl	-	-	-	-	-	-
COc1cc(CN2CCCC(CO)(Cc3ccccc3)C2)ccc1O (stereo not drawn)	-	-	-	.	-	-
N#Cc1nc(-c2ccccc2Cl)oc1N1CCCCC1	-51	?	-	-	?	9.2µM
CCOC(=O)C1CCCN(C(=O)Cn2nc(CC)n3c(cc4occc43)c2=O)C1 (stereo not drawn)	.	.	.	-	?	?
O=C(NCCNC(=O)c1cccnc1)c1cccnc1	-	-	-	.	-	-
O=C(NC1CCN(Cc2ccccc2)CC1)c1cccc(OC(F)F)c1	?	-	-	.	-	-
SMILES	IL-1B inflam inh	Six1-Eya2 blk	CtBP-E1A blk	TDP1 block	DT40 TDP1 CPT	TDP1 cell noCPT
Cc1nc(N=Nc2ccc(C(=O)O)cc2)c(COP(=O)(O)O)c(C=O)c1O	.	.	.	14.1µM	.	.
COc1cc(CN2CCN(c3cccc(Cl)c3)CC2)cc(OC)c1OC	-	-	-	-	7.3µM	5.8µM
COc1ccc(-c2cc3c(=O)n(CC(=O)NCc4ccc(C)cc4)ncn3n2)cc1	-	-	-	.	7.3µM	6.5µM
Cc1cc(C(=O)COC(=O)/C=C/c2cccc(Br)c2)c(C)n1C	-	?	-66	-	-	?
O=C(Nc1cccc(C(F)(F)F)c1)Nc1ccc2[nH]c(=O)[nH]c2c1	-	-	-	.	-	-
CC1CCN(c2ncnc3ccccc23)CC1	-	-	-	-	13µM	23µM
O=C(NC1CC1)c1cc(-c2ccc(Br)cc2)nc2ccccc12	-	-	.	-	?	15µM
COc1ccc(-c2csc(N(CCCN(C)C)C(=O)c3ccc(F)cc3)n2)cc1	-	-	-	-	-	?
COc1cccc(OCC(Cn2c(C)nc3ccccc32)OC(C)=O)c1 (stereo not drawn)	-	-	-	-	?	8.2µM
O=C(CSc1ccccc1)N1CCN(c2ccccn2)CC1	-	-	-	-	-	?
Cc1sc(NC(=O)c2cccc(N3C(=O)CCC3=O)c2)nc1-c1ccccc1	-56.7	-	-	.	-	?
CS(=O)(=O)N1CCC(C(=O)Nc2cc(C(F)(F)F)ccc2Cl)CC1	-	-	-	-	-	-
CCOc1ccc(/C=N/Nc2cc(N3CCOCC3)nc(C)n2)c(O)c1	-	?	?	-	?	?
COc1cc(OC)c(N(C)C(=O)C2CCCN(c3ncnc4c3nc3n4CCCCC3)C2)cc1Cl (stereo not drawn)	.	.	.	-	?	21µM
Cc1ccc(S(=O)(=O)Nc2ccc3c(c2)nc(C)n3C)cc1	-	-	-	.	?	?
COc1ccc(C(NC(=O)C2CCN(CCc3ccccc3)CC2)c2ccccn2)cc1 (stereo not drawn)	-	-	-	.	-	-
CCCc1cc(=O)oc2cc(C)c3c(C(C)(C)C)coc3c12	.	.	.	-	?	?
CC1CC(C)CN(c2ncnc3c2cnn3Cc2ccc(Cl)cc2)C1 (stereo not drawn)	-	-	-	-	?	?
CCOC(=O)Cn1nc(C)c(NC(=O)CCc2ccccc2)c1C	-	-	-	-	-	-
COc1cccc(Nc2nnc(SCN3C(=O)c4ccccc4C3=O)s2)c1	-	-	-	-	-	-
COc1ccccc1N1CCN(c2nnc(-c3ccc(F)cc3)c3ccccc23)CC1	-	-	-	-	?	21µM
CCOc1ccccc1C(=O)Nc1ccc2nc3n(c(=O)c2c1)CCCCC3	-	-	.	-	?	2.6µM
COc1ccc(C(=O)c2[nH]c(N)c(C(=O)NCCc3c[nH]c4ccccc34)c2-c2c(F)cccc2Cl)cc1	-	-	-	.	16µM	15µM
Cc1cc(C)c2c(N)c3ccccc3nc2n1	-89.3	-	-	-	?	23.1µM
O=C(C1CCCCC1)N(Cc1cccnc1)c1nc2ccc(F)cc2s1	.	.	.	-	?	?
O=C(Nc1ccc(F)c(F)c1)c1cc(S(=O)(=O)NC2CCCC2)ccc1F	.	.	.	-	?	23µM
